These results are taken from PubChem BioAssay (EPA / NIEHS).

Each structure is given as a SMILES string. Active and inactive are the calls of the source. How the source made its calls: active means hit-call score of the fitted dose curve at least 0.9, where 1 is the maximum; inactive means score below 0.9.

The nature of test [1]: CEETOX_H295R_PROG: CeeTox H295R High-throughput Steroidogenesis Assay for Progesterone (PROG) (AID 2283442). Conditions: actives raise or lower the signal. The gist of the method: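 Steps: seed H295R cells and let them adhere overnight; prime 48 h with 10 uM forskolin; dose with compound in DMSO at 0.1% final for 48 h; extract medium steroids with MTBE; measure progesterone by LC-MS/MS. MTT viability was run in the same wells.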

Read-out in test [2]: Tumor necrosis factor receptor superfamily member 6 (Homo sapiens) (UniProt P25445)
Put plainly: LTEA_HepaRG_FAS: Life Technologies and Expression Analysis (LTEA) Assay for Fas cell surface death receptor (FAS) using HepaRG (AID 2283447). Conditions: mRNA level, 48 h; actives raise or lower the signal. The method in brief:
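FAS transcript level was measured by TaqMan qRT-PCR against three housekeeping genes after 48 h chemical exposure. Cells were HepaRG, 0.5% DMSO vehicle, with a top concentration of 100 uM and half-log dilutions over eight points, in duplicate.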

Read-out in test [3]: Fatty acid synthase (Homo sapiens) (UniProt P49327)
Put plainly: LTEA_HepaRG_FASN: Life Technologies and Expression Analysis (LTEA) Assay for Fatty Acid Synthase (FASN) using HepaRG (AID 2283448).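 On AC50: differentiated human HepaRG liver cells in serum-free induction medium.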 Conditions: mRNA level, 48 h; actives raise or lower the signal. The method in brief:
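Cells were plated, cultured 48 h, switched to serum-free induction medium, then dosed in duplicate (max 100 uM, half-log dilutions, 0.5% DMSO) for 48 h. RNA was then isolated and FASN quantified by qRT-PCR.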

Read-out in test [4]: Cyclin D2 (CCND2), CCND2 (gene 894)
Put plainly: LTEA_HepaRG_CCND2: Life Technologies and Expression Analysis (LTEA) Assay for Cyclin D2 (CCND2) using HepaRG (AID 2283449). Conditions: mRNA level, 48 h; actives raise or lower the signal. The gist of the method:
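CCND2 transcript levels, quantified by qRT-PCR and normalised to three housekeeping genes, were fitted bidirectionally against 0.5% DMSO. HepaRG cultures were dosed 48 h in duplicate with an 8-point half-log series up to 100 uM.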

Read-out in test [5]: Cyclin Dependent Kinase Inhibitor 1A (CDKN1A), CDKN1A (gene 1026)
Put plainly: LTEA_HepaRG_CDKN1A: Life Technologies and Expression Analysis (LTEA) Assay for Cyclin Dependent Kinase Inhibitor 1A (CDKN1A) using HepaRG (AID 2283450). Conditions: mRNA level, 48 h; actives raise or lower the signal. The gist of the method: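 Read-out is CDKN1A mRNA by TaqMan qRT-PCR, normalized to three housekeeping genes and fitted in both directions against the DMSO baseline. Human HepaRG cells were treated 48 h with test chemicals up to 100 uM in half-log steps, 0.5% DMSO.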

Read-out in test [6]: Cyclin D1 (CCND1), CCND1 (gene 595)
Nature of the test: LTEA_HepaRG_CCND1: Life Technologies and Expression Analysis (LTEA) Assay for Cyclin D1 (CCND1) using HepaRG (AID 2283451).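 On AC50: differentiated human HepaRG liver cells in serum-free induction medium; TaqMan qRT-PCR transcript level normalised to ACTB GAPDH and POLR2A housekeeping genes.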 The following applies: mRNA level, 48 h; actives raise or lower the signal. The method in brief:
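HepaRG plated 48 h, medium switched to serum-free induction medium, chemicals added in duplicate (top 100 uM, half-log steps, 0.5% DMSO) for 48 h, cells lysed, RNA measured by TaqMan qRT-PCR.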

Read-out in test [7]: catalase (CAT), CAT (gene 847)
Nature of the test: LTEA_HepaRG_CAT: Life Technologies and Expression Analysis (LTEA) Assay for catalase (CAT) using HepaRG (AID 2283452). Conditions: mRNA level, 48 h; actives raise or lower the signal. The method in brief:
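Expression of CAT was quantified by TaqMan qRT-PCR with ACTB/GAPDH/POLR2A normalization after 48 h chemical exposure of HepaRG. Eight-point half-log series, top 100 uM, in 0.5% DMSO; gain or loss fitted against vehicle.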

Read-out in test [8]: flavin-containing dimethylaniline monooxygenases 3 (FMO3), FMO3 (gene 2328)
Put plainly: LTEA_HepaRG_FMO3: Life Technologies and Expression Analysis (LTEA) Assay for flavin-containing dimethylaniline monooxygenases 3 (FMO3) using HepaRG (AID 2283453). The following applies: mRNA level, 48 h; actives raise or lower the signal. The method in brief: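 FMO3 transcript quantified by TaqMan qRT-PCR against three housekeeping genes after 48 h chemical exposure of HepaRG cells. Eight-point half-log series, top 100 uM, 0.5% DMSO vehicle; phenobarbital 1mM induction control; up- or down-regulation fitted.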

Read-out in test [9]: Cytochrome P450 (CYP1A1), CYP1A1 (gene 1543)
Put plainly: LTEA_HepaRG_CYP1A1: Life Technologies and Expression Analysis (LTEA) Assay for Cytochrome P450 (CYP1A1) using HepaRG (AID 2283454). Conditions: mRNA level, 48 h; actives raise or lower the signal. The gist of the method: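 HepaRG, 48 h post-plating switched to serum-free induction medium; 8-pt conc-response (top 100 uM, half-log, 0.5% DMSO), duplicates, 48 h. Lysis in RLT, TaqMan qRT-PCR for CYP1A1; gain or loss vs DMSO.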

Read-out in test [10]: Forkhead box O1 (FOXO1), FOXO1 (gene 2308)
Put plainly: LTEA_HepaRG_FOXO1: Life Technologies and Expression Analysis (LTEA) Assay for Forkhead box O1 (FOXO1) using HepaRG (AID 2283456). The following applies: mRNA level, 48 h; actives raise or lower the signal. The method in brief:
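FOXO1 transcript quantified by qRT-PCR after 48 h chemical exposure (top 100 uM, half-log steps, 0.5% DMSO) of HepaRG cells, housekeeping-normalized (ACTB/GAPDH/POLR2A). Changes fitted in both directions relative to vehicle.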

Read-out in test [11]: growth arrest and DNA damage 45 (GADD45A), GADD45A (gene 1647)
Put plainly: LTEA_HepaRG_GADD45A: Life Technologies and Expression Analysis (LTEA) Assay for growth arrest and DNA damage 45 (GADD45A) using HepaRG (AID 2283458). Conditions: mRNA level, 48 h; actives raise or lower the signal. The method in brief: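 Transcript induction or loss, quantified by TaqMan qRT-PCR against three housekeeping genes, is the read-out. HepaRG cells received chemicals for 48 h across eight half-log concentrations from 100 uM in 0.5% DMSO; gain and loss fitted relative to DMSO.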

Read-out in test [12]: Forkhead box O3 (FOXO3), FOXO3 (gene 2309)
Put plainly: LTEA_HepaRG_FOXO3: Life Technologies and Expression Analysis (LTEA) Assay for Forkhead box O3 (FOXO3) using HepaRG (AID 2283459). Conditions: mRNA level, 48 h; actives raise or lower the signal. The gist of the method: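 FOXO3 transcript measured by qRT-PCR (normalized to ACTB, GAPDH, POLR2A) after 48 h exposure of HepaRG cells in serum-free induction medium. Duplicates, eight half-log concentrations up to 100 uM, 0.5% DMSO; gain or loss fitted against DMSO.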

Read-out in test [13]: ABC Transporter (ABCB1), ABCB1 (gene 5243)
Nature of the test: LTEA_HepaRG_ABCB1: Life Technologies and Expression Analysis (LTEA) Assay for ABC Transporter (ABCB1) using HepaRG (AID 2283460). Conditions: mRNA level, 48 h; actives raise or lower the signal. The gist of the method: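 ABCB1 transcript level measured by TaqMan qRT-PCR against three housekeeping genes after 48 h chemical exposure of differentiated HepaRG cells. Top concentration 100 uM, half-log steps, eight points, 0.5% DMSO vehicle; bidirectional fit relative to DMSO.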

Read-out in test [14]: growth arrest and DNA damage 45 (GADD45B), GADD45B (gene 4616)
Put plainly: LTEA_HepaRG_GADD45B: Life Technologies and Expression Analysis (LTEA) Assay for growth arrest and DNA damage 45 (GADD45B) using HepaRG (AID 2283461). The following applies: mRNA level, 48 h; actives raise or lower the signal. The gist of the method: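 HepaRG, ~100,000 cells/well, 48 h plating; serum-free induction medium; cpd 100 uM top, half-log x8, 0.5% DMSO, duplicate, 48 h; lysis in RLT, RNA isolation, qRT-PCR; norm ACTB/GAPDH/POLR2A; bidirectional fit vs DMSO.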

Read-out in test [15]: ABC Transporter (ABCC3), ABCC3 (gene 8714)
Put plainly: LTEA_HepaRG_ABCC3: Life Technologies and Expression Analysis (LTEA) Assay for ABC Transporter (ABCC3) using HepaRG (AID 2283462). The following applies: mRNA level, 48 h; actives raise or lower the signal. The gist of the method: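 Human HepaRG, 48 h dosing, 8-pt half-log series from 100 uM, 0.5% DMSO vehicle, duplicates. ABCC3 mRNA by TaqMan qRT-PCR, housekeeping-normalized; bidirectional curve fit vs DMSO.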

Read-out in test [16]: ABC Transporter (ABCB11), ABCB11 (gene 8647)
Put plainly: LTEA_HepaRG_ABCB11: Life Technologies and Expression Analysis (LTEA) Assay for ABC Transporter (ABCB11) using HepaRG (AID 2283463). The following applies: mRNA level, 48 h; actives raise or lower the signal. The method in brief: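 ABCB11 transcript levels quantified by TaqMan qRT-PCR against three housekeeping genes after 48 h chemical exposure of HepaRG cultures. Concentrations up to 100 uM in half-log steps, 0.5% DMSO vehicle; both induction and suppression scored.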

Read-out in test [17]: Broad substrate specificity ATP-binding cassette transporter ABCG2 (Homo sapiens) (UniProt Q9UNQ0)
Put plainly: LTEA_HepaRG_ABCG2: Life Technologies and Expression Analysis (LTEA) Assay for ABC Transporter (ABCG2) using HepaRG (AID 2283465). Conditions: mRNA level, 48 h; actives raise or lower the signal. The gist of the method: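 ABCG2 transcript was quantified by TaqMan qRT-PCR against three housekeeping genes in HepaRG cells. Cells were treated in duplicate for 48 h across an 8-point half-log series up to 100 uM, with 0.5% DMSO vehicle. Gain or loss versus DMSO was fit.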

Read-out in test [18]: ABC Transporter (ABCC2), ABCC2 (gene 1244)
Put plainly: LTEA_HepaRG_ABCC2: Life Technologies and Expression Analysis (LTEA) Assay for ABC Transporter (ABCC2) using HepaRG (AID 2283464). Conditions: mRNA level, 48 h; actives raise or lower the signal. The gist of the method: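 HepaRG, 48 h post-plating; serum-free induction medium; cpd 8-pt, 100 uM top, half-log, 0.5% DMSO, duplicate, 48 h. Readout: ABCC2 mRNA by qRT-PCR, norm. ACTB/GAPDH/POLR2A. Bidirectional fit vs DMSO baseline.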

Read-out in test [19]: CFLAR gene, CFLAR (gene 8837)
Put plainly: LTEA_HepaRG_CFLAR: Life Technologies and Expression Analysis (LTEA) Assay for CFLAR gene using HepaRG (AID 2283455). Conditions: mRNA level, 48 h; actives raise or lower the signal. The method in brief:
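Transcript level by qRT-PCR (normalized to ACTB, GAPDH and POLR2A) after 48 h chemical exposure of HepaRG cells, top concentration 100 uM with half-log steps, 0.5% DMSO vehicle, duplicates; fitted bidirectionally against DMSO baseline.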

Chain of Fatty acid synthase (Homo sapiens) (P49327 whole entry, looked up): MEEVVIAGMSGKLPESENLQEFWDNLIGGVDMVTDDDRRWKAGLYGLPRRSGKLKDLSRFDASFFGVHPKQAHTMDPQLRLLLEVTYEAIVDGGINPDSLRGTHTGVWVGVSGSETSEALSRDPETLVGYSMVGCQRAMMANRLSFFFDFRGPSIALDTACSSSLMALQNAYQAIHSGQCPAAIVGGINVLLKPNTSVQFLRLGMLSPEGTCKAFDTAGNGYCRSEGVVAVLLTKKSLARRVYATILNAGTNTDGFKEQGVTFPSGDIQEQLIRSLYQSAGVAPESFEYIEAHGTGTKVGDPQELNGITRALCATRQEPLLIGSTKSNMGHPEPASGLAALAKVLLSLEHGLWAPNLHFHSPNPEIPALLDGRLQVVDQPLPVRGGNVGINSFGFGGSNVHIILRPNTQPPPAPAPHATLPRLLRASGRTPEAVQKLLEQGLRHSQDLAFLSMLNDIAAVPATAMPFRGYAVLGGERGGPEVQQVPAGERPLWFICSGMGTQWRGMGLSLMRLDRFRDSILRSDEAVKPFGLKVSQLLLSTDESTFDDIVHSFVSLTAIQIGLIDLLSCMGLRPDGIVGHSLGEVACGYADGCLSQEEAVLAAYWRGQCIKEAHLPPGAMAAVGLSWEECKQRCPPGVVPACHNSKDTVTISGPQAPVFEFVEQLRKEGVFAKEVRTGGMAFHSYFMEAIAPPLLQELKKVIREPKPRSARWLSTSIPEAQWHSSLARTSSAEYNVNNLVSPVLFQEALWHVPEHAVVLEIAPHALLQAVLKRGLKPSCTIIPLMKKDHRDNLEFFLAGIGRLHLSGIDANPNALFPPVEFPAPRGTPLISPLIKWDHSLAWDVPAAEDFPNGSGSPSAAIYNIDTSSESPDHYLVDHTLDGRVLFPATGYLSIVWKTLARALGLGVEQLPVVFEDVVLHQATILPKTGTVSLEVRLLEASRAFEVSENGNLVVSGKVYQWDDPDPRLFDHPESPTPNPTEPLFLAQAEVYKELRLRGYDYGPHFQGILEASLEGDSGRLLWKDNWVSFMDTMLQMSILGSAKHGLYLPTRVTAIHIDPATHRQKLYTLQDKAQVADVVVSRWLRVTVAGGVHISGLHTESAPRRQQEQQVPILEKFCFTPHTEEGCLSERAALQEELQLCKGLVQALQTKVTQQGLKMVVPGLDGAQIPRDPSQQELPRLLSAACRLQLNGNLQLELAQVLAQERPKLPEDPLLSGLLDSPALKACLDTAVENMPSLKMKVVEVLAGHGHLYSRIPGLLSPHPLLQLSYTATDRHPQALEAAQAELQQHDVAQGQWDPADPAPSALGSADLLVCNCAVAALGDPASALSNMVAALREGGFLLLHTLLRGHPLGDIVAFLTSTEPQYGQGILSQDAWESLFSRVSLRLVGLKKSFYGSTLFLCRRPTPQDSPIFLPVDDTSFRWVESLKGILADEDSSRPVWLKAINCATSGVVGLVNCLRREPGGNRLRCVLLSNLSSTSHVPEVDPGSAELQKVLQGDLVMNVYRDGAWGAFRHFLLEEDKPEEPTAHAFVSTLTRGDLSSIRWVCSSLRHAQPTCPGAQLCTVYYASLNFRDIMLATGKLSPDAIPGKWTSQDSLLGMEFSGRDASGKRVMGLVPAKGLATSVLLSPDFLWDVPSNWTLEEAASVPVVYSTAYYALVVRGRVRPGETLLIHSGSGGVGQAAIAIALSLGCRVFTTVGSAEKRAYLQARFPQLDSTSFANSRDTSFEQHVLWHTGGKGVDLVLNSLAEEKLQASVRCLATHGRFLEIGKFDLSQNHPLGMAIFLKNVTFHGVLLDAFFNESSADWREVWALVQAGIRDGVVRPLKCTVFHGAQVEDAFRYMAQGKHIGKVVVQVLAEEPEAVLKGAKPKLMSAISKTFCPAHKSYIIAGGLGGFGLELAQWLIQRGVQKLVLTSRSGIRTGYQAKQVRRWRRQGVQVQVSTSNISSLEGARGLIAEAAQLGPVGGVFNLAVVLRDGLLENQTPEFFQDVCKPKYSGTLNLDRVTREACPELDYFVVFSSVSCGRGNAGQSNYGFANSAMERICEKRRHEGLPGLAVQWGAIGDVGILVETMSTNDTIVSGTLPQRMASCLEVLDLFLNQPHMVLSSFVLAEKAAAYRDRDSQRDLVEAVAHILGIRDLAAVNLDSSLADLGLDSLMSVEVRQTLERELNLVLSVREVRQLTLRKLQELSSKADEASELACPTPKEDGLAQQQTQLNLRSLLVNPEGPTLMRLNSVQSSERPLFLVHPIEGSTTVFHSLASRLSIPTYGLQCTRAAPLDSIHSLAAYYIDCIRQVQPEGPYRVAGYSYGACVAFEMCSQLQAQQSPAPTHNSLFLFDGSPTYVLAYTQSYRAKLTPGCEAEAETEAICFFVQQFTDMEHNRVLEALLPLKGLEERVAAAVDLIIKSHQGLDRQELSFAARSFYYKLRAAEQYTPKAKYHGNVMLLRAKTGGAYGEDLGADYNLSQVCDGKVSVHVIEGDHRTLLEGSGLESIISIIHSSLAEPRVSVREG
Chain of Broad substrate specificity ATP-binding cassette transporter ABCG2 (Homo sapiens) (Q9UNQ0 whole entry, looked up): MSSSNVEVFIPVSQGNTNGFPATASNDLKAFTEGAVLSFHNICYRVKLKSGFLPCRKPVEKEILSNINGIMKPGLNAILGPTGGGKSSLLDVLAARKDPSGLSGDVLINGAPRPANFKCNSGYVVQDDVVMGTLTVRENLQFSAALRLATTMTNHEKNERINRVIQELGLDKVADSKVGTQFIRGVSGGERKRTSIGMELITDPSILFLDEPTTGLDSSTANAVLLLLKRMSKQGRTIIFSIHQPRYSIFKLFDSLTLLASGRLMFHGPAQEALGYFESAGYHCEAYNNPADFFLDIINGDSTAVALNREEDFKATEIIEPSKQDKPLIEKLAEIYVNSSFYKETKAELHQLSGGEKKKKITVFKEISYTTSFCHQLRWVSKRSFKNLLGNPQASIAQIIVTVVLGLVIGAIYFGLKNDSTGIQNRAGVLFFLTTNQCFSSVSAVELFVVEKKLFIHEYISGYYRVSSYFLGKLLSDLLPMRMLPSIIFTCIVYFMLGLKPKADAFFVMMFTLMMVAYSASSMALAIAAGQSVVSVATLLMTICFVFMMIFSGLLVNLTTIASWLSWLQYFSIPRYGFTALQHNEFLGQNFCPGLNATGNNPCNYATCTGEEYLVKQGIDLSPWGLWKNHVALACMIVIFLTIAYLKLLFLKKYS

As for `CC1=CC(=O)CC(C)(C)C1`, the result in [1], in [2], in test [3], in test [4], in test [5] and in [6] was inactive. In addition, the result in test [7], in test [8], in test [9], in test [10], in test [11] and in test [12] was inactive. The call in [13], in [14], in test [15], in test [16] and in [17] was inactive.
On to `CC[C@H](C)C(=O)O[C@H]1C[C@@H](C)C=C2C=C[C@H](C)[C@H](CC[C@@H]3C[C@@H](O)CC(=O)O3)[C@H]21`, for which the compound was called inactive in test [1], in test [4], in [5], in test [6], in [7] and in test [8]. The compound was classed as inactive in test [10], in test [11], in test [12], in test [14], in test [15] and in test [18]. For the same compound, the result in [17] was inactive. In addition, the AC50 in test [3] is 12.1 µM (active); in [9] it was 24.4 µM (active); in [13], 12.7 µM (active); in test [16], 50 µM (active).
As to `Cn1c(=O)cc(Oc2ccc(F)cc2F)c2cnc(NCC(C)(C)O)nc21`, the compound was classed as inactive in [1], in test [3], in test [4], in test [5], in test [7] and in test [8]. In addition, the compound was classed as inactive in [19], in test [10], in [11], in test [12], in [13] and in test [14]. Besides, the result in [15], in test [18] and in test [17] was inactive. Besides, the AC50 in test [6] is 17 µM (active); in test [9] it was 11.9 µM (active); in [16] it was 12.7 µM (active).
As to `C=CCCCCCCCCC(=O)O`, the compound was called inactive in test [1], in test [2], in [3], in [4], in test [5] and in test [6]. Moreover, the compound was classed as inactive in test [7], in test [8], in [10], in test [11], in [12] and in [13]. In addition, the result in test [14], in [15], in test [16] and in test [17] was inactive. Besides, the AC50 in test [9] was 50 µM (active).

For orientation: AC50 means the midpoint of the concentration-response curve, whichever way the signal moves.
